Sampled rows, rich in hits. Any-hit rate of the full collection: about 3.3%.
AmpC inh no detg – AmpC beta-lactamase inhibition without detergent; AmpC nitrocefin hydrolysis, absorbance 480 nm, 0.0001% Triton; Potency, µM (titrated, usually from 57.1 µM), for inactives: at the top dose activity change, negative = inhibition, actives largely listed as inhibitors; 330,000 tested, 0.52% active; AID 485341;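 also: plate controls were no compound for no effect and no enzyme for full effect; nearly all actives have a fitted effect of over 20% in size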
Target sequence (P00811 whole entry, looked up): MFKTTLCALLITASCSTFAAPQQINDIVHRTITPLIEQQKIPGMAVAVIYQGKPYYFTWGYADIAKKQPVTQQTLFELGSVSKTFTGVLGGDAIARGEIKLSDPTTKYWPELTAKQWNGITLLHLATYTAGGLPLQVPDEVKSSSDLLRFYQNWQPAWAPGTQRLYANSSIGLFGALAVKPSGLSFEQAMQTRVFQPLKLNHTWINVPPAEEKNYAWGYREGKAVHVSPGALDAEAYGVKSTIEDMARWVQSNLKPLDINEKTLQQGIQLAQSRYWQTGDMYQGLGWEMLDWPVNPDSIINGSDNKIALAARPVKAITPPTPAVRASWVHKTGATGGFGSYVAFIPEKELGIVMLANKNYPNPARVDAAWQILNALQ
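20 mM phosphate pH 7.0 + 0.01% (detergent screen) or 0.0001% Triton X-100; 5.3 nM AmpC reagent; cpd preinc 15 min RT; nitrocefin (800 uM stock) to start; A480 q20 s × 4 min; Activity was normalised to no-enzyme and no-compound control wells.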
Sm TGR block – inhibitors of Schistosoma mansoni thioredoxin glutathione reductase | purified TGR, DTNB reduction, TNB absorbance 405 nm | Potency, µM (series often up to 114 µM), without a hit: top-dose activity change, negative = inhibition, usual class: inhibitors | 360,000 tested, 3% active | AID 485364; also: nearly all actives have a fitted effect of over 60% in size
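TGR 20 nM + NADPH 100 uM (dispensed conc.), cpd preinc 15 min RT; start with NADPH (500 uM addition) then DTNB (15 mM addition). Kinetic TNB absorbance, 405 nm filter. Four-parameter Hill fit across titration.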
AmpC inh detg – blocks E. coli AmpC beta-lactamase in detergent assay. 370,000 tested, 0.041% active. AID 485294. AmpC hydrolysis of nitrocefin, absorbance 480 nm, 0.01% Triton. Potency, µM (series often up to 114 µM), for inactives: at the highest dose activity change, negative = inhibition, actives largely listed as inhibitors;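 also: 0% = no-compound wells and -100% = no-enzyme wells; nearly all actives have a fitted effect of over 25% in size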
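AmpC (5.3 nM in the dispensed reagent) in 20 mM phosphate pH 7.0 with 0.01% (detergent screen) or 0.0001% Triton X-100 was preincubated with compounds for 15 min at room temperature. Nitrocefin was then added from an 800 uM solution, and hydrolysis was followed at 480 nm.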
Active calls of the source: *; ? = inconclusive; · = not tested or not shown; [ ] = dose if it differs, or a comment. Calls follow the shape of the dose curve; as a rule, active = well fitted curve in the direction sought with a large enough effect; inconclusive = small, poorly fitted or top-dose-only effect, or another doubt; inactive = no such curve, though single readings can be large; an effect the other way counts as inactive or inconclusive. Unless noted, % is scaled to controls: 0 for no effect and ±100 for the full control effect; potency is read from the fitted curve at half-maximal effect.

SMILES	AmpC inh no detg	Sm TGR block	AmpC inh detg
CC(C)Oc1cccc(C(=O)Nc2ccc(-c3nc4cc(Cl)cc(Cl)c4o3)cc2)c1	·	12%	2%
O=C1CCCN1CCC1CCN(C2CC(=O)N(Cc3ccc(N4CCCC4=O)cc3)C2=O)CC1 (stereo not drawn)	5%	18µM*	-16%
Cc1ccc(CNC(=O)Cc2c(C)c3c(cc(C)c4c(C)coc43)oc2=O)cc1	·	0%	3%
CC[n+]1ccc2cc(OC)c(OC)cc2c1Cc1ccc(OC)c(OC)c1	-21%	?	-6%
O=C1c2ccccc2C(=O)N1CCC(c1ccc(F)cc1)c1ccco1 (stereo not drawn)	-31%	40µM*	-10%
Cc1ccc(-c2cc(C(=O)NCCCn3ccnc3)c3cc(Br)ccc3n2)o1	87%	1.6µM*	0%
Oc1ccc(/C=N/Nc2cccc3cccnc23)c(O)c1	-27%	-6%	2%
Cc1onc(-c2c(Cl)cccc2Cl)c1C(=O)NNc1ccccc1	-28%	50µM*	2%
COC(=O)c1ccccc1-n1c(CCC(=O)O)ccc1-c1ccc(F)cc1	-13%	?	-3%
COc1ccc(NC(=O)Cc2ccc(Cl)c(Cl)c2)cn1	-38%	7%	1%
CC(CN1CCCCC1)OC(=O)c1ccc(Cl)cc1 (stereo not drawn)	-6%	4%	?
Cc1oc(/C=N/NC(=O)CN(c2ccccc2Cl)S(C)(=O)=O)cc1Br	-17%	?	?
COc1cc2c(cc1OC)n(CC(=O)c1cc(C)ccc1C)c(=O)n1nc(CCn3nc(C)cc3C)nc21	·	-3%	0%
O=C1CC(N2CCOCC2)C(=O)N1c1ccc(Cl)cc1 (stereo not drawn)	-20%	22µM*	-1%
CCN(C(=O)COC(=O)Cc1ccccc1)c1c(N)n(Cc2ccccc2)c(=O)[nH]c1=O	-8%	-9%	-3%
CCOC(=O)Nc1oc2ccccc2c(=O)c1C	-5%	3%	?
N#CC1=C(N)OC2=C(CCC/C2=C/c2ccoc2)C1c1ccoc1 (stereo not drawn)	0.28µM*	18µM*	0%
Cc1ccc(NC(=O)c2ccc([N+](=O)[O-])o2)cc1C	-7%	?	?
Cc1ccc(C)c(CN2C(=O)c3ccccc3S(=O)(=O)c3ccc(C(=O)N4CCCCC4)cc32)c1	·	8%	-15%
O=[N+]([O-])c1ccc(N=Cc2ccc(Br)c([N+](=O)[O-])c2)cc1	-14%	32µM*	?
CCOC(=O)N1CCN(C(=O)CS(=O)Cc2nc(-c3ccc(OC)c(OC)c3)oc2C)CC1 (stereo not drawn)	49%	45µM*	3%
CC(C)(C)OC(=O)N1CCC(c2c(C(=O)N3CCN(c4ccccc4F)CC3)cnn2-c2ccccc2Cl)CC1	·	8%	-3%
O=C(O)/C=C\C(=O)Nc1ccccc1C#Cc1ccccc1	-19%	40µM*	0%
O=C(Cc1ccccc1)NCCc1c[nH]c2ccccc12	-11%	-3%	-2%
CCCn1c(-c2ccc(S(=O)(=O)N3CCOCC3)cc2)csc1=Nc1ccc(OCC)cc1	·	12%	2%
SMILES	AmpC inh no detg	Sm TGR block	AmpC inh detg
Cc1ccc(Cc2c(C)nc3nc(SCC(=O)NCc4ccco4)nn3c2C)cc1	0%	40µM*	0%
O=C(NNC(=S)Nc1ccc(Br)cc1Cl)c1ccncc1	-16%	-21%	-7%
O=C1CC(N2CCOCC2)C(=O)N1Cc1ccc(N2CCCC2=O)cc1 (stereo not drawn)	-10%	-1%[11.4 µM]	-8%
CC(=O)c1cc(-c2ccccc2)n(CC(=O)N2CCN(C3CCCC3)CC2)c1C	93%	40µM*	-4%
CCOC(=O)C1(CCOc2ccccc2)CCN(Cc2cc(OC)c(O)c(OC)c2)CC1	59%	40µM*	-12%
CN(C)CCCNc1cc(N2CCN(C3CCCCC3)CC2)c2noc3c2c1C(=O)c1ccccc1-3	·	-1%	15%
CCOc1ccccc1N(CC(=O)NCCSCc1ccco1)S(=O)(=O)c1ccccc1	-10%	40µM*	?
COc1ccc(OC)c(C2Nc3c(Cl)ccc(C(=O)O)c3C3C=CCC32)c1 (stereo not drawn)	-42%	1.6µM*	2%
COc1ccc(S(=O)(=O)c2c(C(=O)c3ccc(C)c(C)c3)cnc3ccc(C)cc23)cc1	·	-1%	1%
CCc1noc(-c2ccc(NC(C)c3ccccc3)c([N+](=O)[O-])c2)n1 (stereo not drawn)	·	1%	20%
COc1ccc2oc(-c3ccc(C)c(NC(=O)COc4cc(C)cc(C)c4)c3)nc2c1	·	-18%	1%
COc1cccc(N2C(=O)CC(N3CCN(C(=O)c4ccco4)CC3)C2=O)c1 (stereo not drawn)	-13%	?	-5%
Cc1ccc(N2C(=O)C3C(C2=O)C(C(=O)c2ccc(Cl)cc2)N2CCCC32)cc1 (stereo not drawn)	-27%	28µM*	1%
Oc1ccc2ccccc2c1/C=N/n1cnnc1	-19%	-17%	?
COc1ccc(-n2nc(C(=O)Nc3ccc(Cl)cn3)c3c4ccccc4n(C)c3c2=O)cc1Cl	·	13%	4%
Cc1ccc(CCNC(=O)c2sc3ncccc3c2-n2c(C)ccc2C)cc1	·	1%	?
C/C(=N\NC(=O)c1cc(O)ccc1O)c1cccc(NC(=O)c2cccc(Cl)c2)c1	-39%	63µM*	2%
CC1=C(c2ccc(C)cc2)S(=O)(=O)N(Cc2ccc(C(=O)Nc3ccc(F)cc3C)cc2)C1=O	·	-6%	2%
O=[N+]([O-])c1c(Nc2ccccc2O)cc(N2CCOCC2)c2nonc12	-13%	4%	?
COc1ccc(-c2nc3ccccc3o2)cc1NC(=O)c1ccc(N2CCC(C)CC2)c([N+](=O)[O-])c1	·	0%	-1%
Cc1ccc(N(C)C(=O)C2CCN(S(=O)(=O)c3c(C)noc3/C=C/c3c(C)cc(C)cc3C)CC2)cc1	·	0%	-9%
CCN(CC(=O)Nc1cc(Cl)ccc1C)C(=O)COc1ccccc1F	-7%[11.4 µM]	-10%	?
O=P(/C(=N/O)Sc1ccccc1)(N1CCOCC1)N1CCOCC1	-17%	13µM*	-2%
COC(=O)c1ccc(NC2CC(=O)N(c3ccccc3C)C2=O)cc1 (stereo not drawn)	-13%	32µM*	?
CNC(=O)C1CCC(Cn2c(=O)c3sccc3n(Cc3ccccc3)c2=O)CC1 (stereo not drawn)	·	-1%	16%
Cc1ccc(NC(=O)Cn2cc(S(=O)(=O)N3CCC(C)CC3)c3ccccc3c2=O)c(Br)c1	·	1%	21%
Cc1ccc(CN2CCN(C3CCN(S(=O)(=O)N(C)C)CC3)C(=O)C2=O)cc1	·	-1%	-10%
COc1ccc(-c2n[nH]c(C)c2-c2ccc(Cl)cc2)c(O)c1	-24%	-20%	-4%
COc1ccccc1CCNC(=O)C(=O)NCC(c1ccco1)S(=O)(=O)c1ccc(F)cc1 (stereo not drawn)	·	18µM*	1%
Cc1cccc(-n2c(C)cc(C(=O)C(=O)Nc3ccccc3F)c2C)c1C	·	5%	25%

Screening results (PubChem)
